The results in this text go back to PubChem BioAssay AID841 (Emory University Molecular Libraries Screening Center, 2007).

Each structure is given as a SMILES string. Out of some 140,000 compounds screened, about 2,100 (1.5%) were called active. The sample holds actives, similar compounds and a random draw of the others, so the mix is not that of the screen. Unmarked numbers belong to inactive results. Cut-off read from the data, not from the text of the source: active = protection mostly above about 24% (no sharp cut-off); inactive = mostly below about 26%.

The nature of the experiment: compounds protecting cells from measles virus cytopathic effect, primary screen, measles RdRp inhibitor project, single point, MLSMR library, absorbance (AID 841). Particulars: Measles virus-infected cells, CPE protection, at 4 µM, stronger effect = higher value.
`Cc1nnc(NC(=O)/C=C/c2ccco2)s1`: the protection (pct of control) is 22.5%.

On to `Cc1ccc(SCCC(=O)OCC(=O)Nc2ncc(Cl)cc2Cl)cc1`, for which the protection (pct of control) was 25.6%.

In the case of `COc1ccc(S(=O)(=O)N2CCCC2)c(C)c1C`, the protection (pct of control) is 7.99%.

For the compound `CCCc1cc(=O)[nH]c(SCc2cc(=O)oc3c(C)c(C)ccc23)n1`, the protection (pct of control) was 29.1%.

For `COc1ccc(/C=C/C(=O)OCC(=O)Nc2cccc(Oc3ccccc3)c2)c(OC)c1`, the protection (pct of control) was 22.7%.

Consider `Cc1cc(C(=O)CSc2nc(N)cc(=O)[nH]2)c(C)n1-c1cccc(F)c1`, for which the protection (pct of control) is 24.8%.

Regarding `CS(=O)(=O)c1ccc2nc(NC(=O)C3CCCCC3)sc2c1`, the protection (pct of control) is 38.1% (active).

Turning to `CCCCCCCCC(=O)NCCOc1ccccc1`, the protection (pct of control) is 6.49%.

For the compound `CC1CN(S(=O)(=O)c2ccc(C(=O)Nc3sccc3C(N)=O)cc2)CC(C)O1` (stereo not given), the protection (pct of control) is 9.47%.

Consider `FC(F)(F)c1nnc2ccc(N3CCN(c4ccccc4)CC3)nn12`, for which the protection (pct of control) is 1.66%.

In the case of `Cc1noc(C)c1COC(=O)Cn1c(C)nc2ccccc21`, the protection (pct of control) is 7.94%.

`O=C(CSc1nc2c(cnn2-c2ccc(F)cc2)c(=O)[nH]1)N1CCCCCC1`: the protection (pct of control) was 6.65%.

Consider `O=[N+]([O-])c1ccccc1SNc1ccccn1`, for which the protection (pct of control) is 4.84%.

`COc1cc(OC)cc(C(=O)Nc2ncc3c(n2)CC(C)(C)CC3=O)c1`: the protection (pct of control) was 9.7%.

On to `O=C(COc1ccc(/C=N/NC(=O)c2ccc(O)cc2)cc1)Nc1ccc([N+](=O)[O-])cc1`, for which the protection (pct of control) is 40.1% (active).

On to `CN1CCN(S(=O)(=O)c2ccc(NC(=O)c3ccco3)cc2)CC1`, for which the protection (pct of control) is 12.2%.

As to `Cc1ccnc(NC(=O)Cn2ccc([N+](=O)[O-])n2)c1`, the protection (pct of control) is 6.33%.

Regarding `Cc1noc(/C=C/c2ccco2)c1S(=O)(=O)N1CCC(C(=O)Nc2ccc(Cl)cn2)CC1`, the protection (pct of control) is 7.95%.

As to `COc1ccc(-n2c(C)nc3c(cnn3-c3ccccc3)c2=O)cc1`, the protection (pct of control) was 1.2%.

For `Cc1ccc(Cn2ccc(NC(=O)c3cc(C(C)C)on3)n2)cc1`, the protection (pct of control) was 10.8%.

In the case of `COc1ccc(Oc2c(Cl)cnn(-c3ccccc3)c2=O)cc1`, the protection (pct of control) is 42.2% (active).

Consider `Cc1ccc(S(=O)(=O)Nc2nc(C)cc(N/N=C/c3ccc(O)cc3)n2)cc1`, for which the protection (pct of control) was 10.3%.

Regarding `COc1cc(C)c(C(C)C)cc1S(=O)(=O)n1ccnc1`, the protection (pct of control) was 24.3%.

On to `Cc1cc(=O)n2nc(N3CCCC(C(=O)NCCC4=CCCCC4)C3)sc2n1` (stereo not given), for which the protection (pct of control) was 38.4% (active).

For `COc1cc2c(cc1OC)C(=O)NCC(C)(C)O2`, the protection (pct of control) is 6.34%.
